Experimental data taken from PubChem BioAssay (EPA / NIEHS).
Records with an inconclusive call do not appear. The source made the active and inactive calls. Rule for the calls: active = hit-call score of the fitted dose curve at least 0.9, where 1 is the maximum; inconclusive = response in the unintended direction; inactive = score below 0.9.

Assays:
[1] = TOX21_p53_BLA_p3_viability: Viability Assessment in the Tox21 HCT-116 p53 Agonism Beta-lactamase Assay, Phase 3 (AID 2283593);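 note: cells exposed to compound for 16 h before reading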
Summary of the method: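 Cellular ATP was quantified by CellTiter-Glo luminescence, read after 30 min at room temperature. Beforehand, HCT116 cells (4000/well) received compound 5 h post-seeding, 217-fold diluted from DMSO, then incubated 16 h at 37C.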

[2] = TOX21_p53_BLA_p4_viability: Viability Assessment in the Tox21 HCT-116 p53 Agonism Beta-lactamase Assay, Phase 4 (AID 2283597);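 note: hits lower the luminescence signal meaning cytotoxicity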
Summary of the method: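 HCT-116 p53-bla cells, 4000/well, dosed after 5 h attachment and incubated 16 h at 37 °C, 5% CO2. Viability from CellTiter-Glo ATP luminescence after 30 min at room temperature, taken after the beta-lactamase read; loss of signal indicates cytotoxicity.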

[3] = TOX21_p53_BLA_p5_viability: Viability Assessment in the Tox21 HCT-116 p53 Agonism Beta-lactamase Assay, Phase 5 (AID 2283600)
Summary of the method: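 HCT-116 p53 beta-lactamase reporter cells, 4000/well, were exposed to compound (pin transfer, 217-fold dilution) for 16 hours at 37C. Cellular ATP was read by CellTiter-Glo luminescence after 30 min at room temperature.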

[4] = biological target: Cellular tumor antigen p53 (Homo sapiens) (UniProt P04637); experiment: TOX21_p53_BLA_p4_ratio: Tox21 HCT-116 p53 Agonism Beta-lactamase Assay, Ratio, Phase 4 (AID 2283601)
Sequence of Cellular tumor antigen p53 (Homo sapiens) (P04637 whole entry, looked up): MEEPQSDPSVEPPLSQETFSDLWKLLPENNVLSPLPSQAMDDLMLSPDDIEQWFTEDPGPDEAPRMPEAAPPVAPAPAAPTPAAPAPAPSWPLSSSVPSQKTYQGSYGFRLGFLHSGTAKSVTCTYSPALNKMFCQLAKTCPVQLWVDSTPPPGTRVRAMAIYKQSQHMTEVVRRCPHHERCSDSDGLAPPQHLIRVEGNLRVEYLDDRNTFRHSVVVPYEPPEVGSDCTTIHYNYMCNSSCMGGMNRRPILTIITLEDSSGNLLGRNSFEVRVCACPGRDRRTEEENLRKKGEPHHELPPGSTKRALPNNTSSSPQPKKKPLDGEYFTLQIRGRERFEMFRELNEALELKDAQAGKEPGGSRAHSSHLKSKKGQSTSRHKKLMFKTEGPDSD
Summary of the method: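 Signal is the blue/green (460nm/530nm) ratio of cleaved versus uncleaved CCF4-AM substrate, read after 2 h substrate loading. Cells were HCT116 carrying the p53-responsive beta-lactamase reporter, dosed 16 h at 37C, 5% CO2; CellTiter-Glo measured in parallel.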

[5] = Tanguay_ZF_120hpf_MORT_legacy: (Legacy) Oregon State University Tanguay Lab 120 Hour Post-fertilization zebrafish Assay for Mortality (AID 2283633);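 for AC50: fitted as increase in binary mortality versus DMSO negative control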
Summary of the method: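 Dechorionated Tropical 5D wild-type zebrafish embryos, one per well from 6 hpf, static exposure in 0.64% DMSO at 28C until 120 hpf. Mortality scored as binary by brightfield microscopy at 24 and 120 hpf.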

[6] = Tanguay_ZF_120hpf_YSE_legacy: (Legacy) Oregon State University Tanguay Lab 120 Hour Post-fertilization zebrafish Assay for Yolk Sac Edema (AID 2283634);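 for AC50: actives raise the incidence of yolk sac edema above the DMSO baseline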
Summary of the method: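 Dechorionated Tropical 5D wild-type zebrafish embryos were exposed statically, one per well, from 6 to 120 hpf at 28C in 0.64% DMSO. Yolk sac edema was scored present/absent by brightfield at 120 hpf, and dead embryos were excluded.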

[7] = Tanguay_ZF_120hpf_AXIS_legacy: (Legacy) Oregon State University Tanguay Lab 120 Hour Post-fertilization zebrafish Assay for Body Axis Malformation (AID 2283635);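 for AC50: potency for an increased fraction of larvae scored with body axis malformation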
Summary of the method: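 Dechorionated wild-type Tropical 5D zebrafish embryos, one per well, statically exposed from 6 hpf to 120 hpf at 28C in 0.64% DMSO final. Body axis malformation scored present/absent by brightfield microscopy at 120 hpf; dead embryos excluded.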

[8] = Tanguay_ZF_120hpf_EYE_legacy: (Legacy) Oregon State University Tanguay Lab 120 Hour Post-fertilization zebrafish Assay for Eye Malformation (AID 2283636)
Summary of the method: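 Read-out is binary presence or absence of eye malformation, scored by brightfield microscopy at 120 hpf. Single larvae were exposed from 6 hpf in embryo medium containing 0.64% DMSO, with DMSO as baseline.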

[9] = biological target: Cellular tumor antigen p53 (Homo sapiens) (UniProt P04637); experiment: TOX21_p53_BLA_p5_ratio: Tox21 HCT-116 p53 Agonism Beta-lactamase Assay, Ratio, Phase 5 (AID 2283599)
Summary of the method: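 Beta-lactamase reporter ratio (blue 460 nm over green 530 nm, 405 nm excitation) after 2 h CCF4-AM loading, in HCT-116 cells exposed 16 h at 37 C to compounds pinned at 217-fold dilution. Increases relative to DMSO baseline scored.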

[10] = biological target: Cellular tumor antigen p53 (Homo sapiens) (UniProt P04637); experiment: TOX21_p53_BLA_p3_ratio: Tox21 HCT-116 p53 Agonism Beta-lactamase Assay, Ratio, Phase 3 (AID 2283596)
Summary of the method: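 HCT116 p53-bla cells (4000/well) given compound in DMSO (217-fold dilution) after 5 h, incubated 16 h at 37C. CCF4-AM substrate 2 h at room temperature; 460/530 nm emission ratio, gain fitted against DMSO.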

CC(C)CC(C)(O)C#CC(C)(O)CC(C)C (centres undefined)
outcome [1]: inactive | outcome [2]: inactive | outcome [3]: inactive | outcome [4]: inactive | outcome [5]: inactive | outcome [6]: inactive | outcome [7]: inactive | outcome [8]: inactive

COc1cccc(-c2ccc(/C=C\CN3CCCCCC3)cc2Cl)c1
outcome [1]: inactive | AC50 [2]: 52.5 µM (active) | outcome [9]: inactive | outcome [3]: inactive | AC50 [4]: 73.8 µM (active) | AC50 [5]: 32.4 µM (active) | outcome [6]: inactive | outcome [7]: inactive | outcome [8]: inactive

COc1ccc2sc(C(=O)Nc3nnn[nH]3)c(OC(C)C)c2c1
AC50 [1]: 17.8 µM (active) | AC50 [2]: 14.3 µM (active) | outcome [9]: inactive | outcome [3]: inactive | outcome [4]: inactive | outcome [5]: inactive | outcome [6]: inactive | outcome [7]: inactive | outcome [8]: inactive

CC(C)CCCCCCOC(=O)c1ccc(C(=O)OCCCCCCC(C)C)c(C(=O)OCCCCCCC(C)C)c1
outcome [1]: inactive | outcome [2]: inactive | outcome [9]: inactive | outcome [5]: inactive | outcome [6]: inactive | outcome [7]: inactive | outcome [8]: inactive

CCc1cc(SCc2sc(-c3ccc(C(F)(F)F)cc3)nc2CN2CCN(c3ccc(OC)cc3)CC2)ccc1OCC(=O)O
AC50 [1]: 17.2 µM (active) | AC50 [2]: 4.42 µM (active) | AC50 [9]: 67 µM (active) | AC50 [3]: 9.98 µM (active) | AC50 [4]: 9.5 µM (active) | outcome [5]: inactive | outcome [6]: inactive | AC50 [7]: 26 µM (active) | outcome [8]: inactive

CC(C)c1cccc(C(C)C)c1N1C(=O)c2ccc(O)cc2C1=O
AC50 [1]: 74.9 µM (active) | AC50 [2]: 68.4 µM (active) | AC50 [9]: 2.05 µM (active) | AC50 [3]: 79 µM (active) | AC50 [4]: 69.5 µM (active) | AC50 [5]: 26.9 µM (active) | outcome [6]: inactive | outcome [7]: inactive

C1N2CN3CN1CN(C2)C3
outcome [1]: inactive | outcome [2]: inactive | outcome [3]: inactive | outcome [4]: inactive | outcome [5]: inactive | outcome [6]: inactive | outcome [7]: inactive | outcome [8]: inactive

Nc1cccc(N)c1
outcome [1]: inactive | outcome [2]: inactive | outcome [9]: inactive | outcome [3]: inactive | outcome [4]: inactive | outcome [5]: inactive | outcome [6]: inactive | outcome [7]: inactive

CC1=CC(=O)CC(C)(C)C1
outcome [1]: inactive | outcome [2]: inactive | outcome [9]: inactive | outcome [3]: inactive | outcome [4]: inactive | outcome [5]: inactive | outcome [7]: inactive | outcome [8]: inactive

COc1ccc(-n2nc(C(F)F)cc2-c2ccc(S(C)=O)cc2)cc1 (centres undefined)
outcome [1]: inactive | outcome [2]: inactive | outcome [9]: inactive | outcome [5]: inactive | AC50 [6]: 24.8 µM (active) | AC50 [7]: 47 µM (active) | AC50 [8]: 51.6 µM (active)

Fc1ccccc1[C@@H](F)COC1CCC(Nc2ncnc3[nH]ncc23)CC1 (some centres undefined)
outcome [1]: inactive | outcome [2]: inactive | outcome [9]: inactive | outcome [3]: inactive | outcome [4]: inactive | outcome [5]: inactive | AC50 [6]: 23.9 µM (active) | outcome [7]: inactive | outcome [8]: inactive

CCCCC(CC)COC(=O)c1ccc(C(=O)OCC(CC)CCCC)cc1 (centres undefined)
outcome [1]: inactive | outcome [2]: inactive | outcome [9]: inactive | outcome [3]: inactive | outcome [4]: inactive | outcome [5]: inactive | outcome [6]: inactive | outcome [7]: inactive | outcome [8]: inactive

CN(C)c1ccc(N=NS(=O)(=O)O)cc1
outcome [1]: inactive | outcome [2]: inactive | outcome [9]: inactive | outcome [3]: inactive | outcome [4]: inactive | outcome [5]: inactive | outcome [6]: inactive | outcome [7]: inactive

COC(=O)c1ccccc1O
outcome [1]: inactive | outcome [2]: inactive | outcome [3]: inactive | outcome [4]: inactive | outcome [5]: inactive | outcome [6]: inactive | outcome [7]: inactive | outcome [8]: inactive

Cc1ccc(S(=O)(=O)O)cc1C
outcome [1]: inactive | outcome [2]: inactive | outcome [9]: inactive | outcome [4]: inactive | outcome [5]: inactive | outcome [6]: inactive | outcome [7]: inactive | outcome [8]: inactive

O=C1OC(=O)C2C3C=CC(C3)C12 (centres undefined)
outcome [1]: inactive | outcome [2]: inactive | outcome [9]: inactive | outcome [3]: inactive | outcome [4]: inactive | outcome [5]: inactive | outcome [6]: inactive | outcome [7]: inactive | outcome [8]: inactive

CC(C)CCO
outcome [1]: inactive | outcome [2]: inactive | outcome [3]: inactive | outcome [5]: inactive | outcome [6]: inactive | outcome [7]: inactive | outcome [8]: inactive

C=CCCCCCCCCC(=O)O
outcome [1]: inactive | outcome [2]: inactive | outcome [9]: inactive | outcome [3]: inactive | outcome [4]: inactive | outcome [5]: inactive | outcome [6]: inactive | outcome [7]: inactive | outcome [8]: inactive

CCCC(=O)OCC
outcome [1]: inactive | outcome [10]: inactive | outcome [5]: inactive | outcome [6]: inactive | outcome [7]: inactive | outcome [8]: inactive

CC(=O)c1ccc2c(c1)[C@H](NC(=O)c1ccc(F)cc1)[C@@H](O)C(C)(C)O2
outcome [1]: inactive | outcome [2]: inactive | outcome [9]: inactive | outcome [3]: inactive | outcome [4]: inactive | outcome [5]: inactive | outcome [6]: inactive | outcome [7]: inactive

Cc1ccc(O)cc1
outcome [2]: inactive | outcome [9]: inactive | outcome [3]: inactive | outcome [4]: inactive | outcome [5]: inactive | outcome [6]: inactive | outcome [7]: inactive

CC(O)CN(CCN(CC(C)O)CC(C)O)CC(C)O (centres undefined)
outcome [2]: inactive | outcome [9]: inactive | outcome [3]: inactive | outcome [4]: inactive | outcome [5]: inactive | outcome [6]: inactive | outcome [7]: inactive | outcome [8]: inactive

Cc1c(-c2cccnc2)c2ccccc2n1CCCCC(=O)O
outcome [10]: inactive | outcome [9]: inactive | outcome [4]: inactive | outcome [5]: inactive | AC50 [6]: 51.2 µM (active) | outcome [7]: inactive | outcome [8]: inactive
